FBPA coupling cs – qHTS Assay for Inhibitors of Fructose-1,6-bisphosphate Aldolase from Giardia Lamblia: Coupling assay counterscreen; coupling enzyme system counterscreen, AmpLite Red fluorescence; activity change, negative = inhibition, % at 58.2 µM, hits read low; 290,000 tested, 0.67% active; in the data active means activity change below about -30%
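First, compound is pin-transferred into glyceraldehyde-3-phosphate coupling-enzyme reagent at 57.5 uM final and held 10 min at RT. Next, substrate, coupling system and AmpLite Red are added. After 20 min RT, fluorescence (525/598 nm) is read.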
Giardia killer – Small Molecules that selectively kill Giardia lamblia: qHTS | Giardia lamblia trophozoite viability | activity change, % at 7.66 µM, hits read low | AID 540267, 2011 | 340,000 tested, 0.15% active; in the data active means activity change below about -80%; inconclusive means between about -30% and that limit;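 further: parasites exposed to compound for two days anaerobically before the ATP read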
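Luminescence from cellular ATP indicates surviving trophozoites (100 cells/well) following 48 hrs anaerobic compound treatment at 37 deg C; signal develops 15-30 min at room temperature.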
Sfp PPTase inh – qHTS Assay for Inhibitors of Bacillus subtilis Sfp phosphopantetheinyl transferase (PPTase) | Biochemical Sfp PPTase activity, qHTS | Potency, µM, inactives show largest response in the series, negative = inhibition, usual class: inhibitors | 310,000 tested, 3.5% active | AID 1490, 2009;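 further: the enzyme is Sfp with the accession as filed and its product quenches rhodamine fluorescence; potency means the concentration at half of the fitted maximal effect; 0% = enzyme reaction without inhibitor and -100% = no enzyme wells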
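After 15 min at room temperature with compound, 15 nM Sfp received 5 uM rhodamine-CoA plus 12.5 uM BHQ-2-ybbR (50 mM Hepes pH 7.6, 10 mM MgCl2). Rate came from the fluorescence difference over 30 min, ex 525/em 598 nm.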
ELG1 DNA repair – qHTS screen for small molecules that inhibit ELG1-dependent DNA repair in human embryonic kidney (HEK293T) cells expressing luciferase-tagged ELG1; HEK293T ELG1-luciferase reporter, luminescence, 16 h; DNA damage induced by 5-fluorouridine; Potency, µM (doses to about 46.1 µM), without a hit: at the top dose activity change, negative = inhibition, most hits filed as inhibitors; 330,000 tested, 2.3% active; further: potency means the concentration at half of the fitted maximal effect; nearly all actives have a fitted effect of over 55% in size
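Cells (2,000 per well) received 5-fluorouridine plus test compound or DMSO and were incubated 16 hr at 37 °C, 5% CO2. Luciferase activity was read by luminescence 30 min after ONE-Glo addition; signal suppression marked inhibition of damage-induced ELG1 function.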
Numbers without * were called inactive; ? = inconclusive; . = no result shown. This is a sample that favours compounds with a hit; in the whole collection about 5.5% have one here. Unless noted, the call rests on the fitted dose curve; in most records, active means well fitted curve in the direction sought with a large enough effect; inconclusive means small, poorly fitted or top-dose-only effect, or another doubt; inactive means no such curve, though single readings can be large; an effect the other way counts as inactive or inconclusive. Unless noted, on the % scale 0 is the no-effect control and ±100 the full control effect.

SMILES | FBPA coupling cs | Giardia killer | Sfp PPTase inh | ELG1 DNA repair
CN(Cc1c(F)cccc1Cl)C(=O)CNC(=O)c1cccs1 | . | -6.3 | 10.6% | ?
CCCCOC(=O)c1ccc(NC(=S)NC(=O)c2ccco2)cc1 | . | -3.7 | -15.5% | 15.4%
Nc1nc2c(s1)C(=O)CC(c1ccccc1)C2 (stereo not given) | 7.3 | -3.5 | 44.7µM* | ?
COc1ccc(CNc2nc(-c3cccc(NS(C)(=O)=O)c3)nc3ccccc23)c(OC)c1 | -2.2 | . | -3.1% | .
O=C(N/N=C/c1ccc(O)cc1O)C(=O)N/N=C/c1ccc(O)cc1O | 0.1 | -9.4 | 15.5% | -10.7%
CN(C)C(=S)c1ccccc1 | 9.4 | -15.2 | 20µM* | -1.3%
COc1ccccc1C1=Nn2c(nnc2-c2ccccc2C)SC1 | -6.0 | . | -11.1% | .
COc1cccc(N=Nc2ccc3cccnc3c2O)c1 | -3.2 | -12.8 | 15.5% | 2.31µM*
COC(=O)c1cccc(C23CC4(C2)[C@H](CN(CC2CCCCC2)[C@@H]4c2ccccc2)C3c2ccc(Cl)nc2)c1 (stereo not given in full) | 0.2 | . | 11.1% | .
O=C(CSc1ccc(-c2ccco2)nn1)Nc1ccccc1F | . | -14.7 | 31.6µM* | ?
CCOC(=O)N1CCC2(CC1)CC(=O)c1c(ccc3oc(C(=O)O)c(C)c13)O2 | 1.6 | -6.7 | 21.0% | 0.5%
COc1ccc(-c2cc(C(=O)N(C)Cc3cccc(OC)c3OC)c3ccccc3n2)cc1OC | 1.8 | 8.9 | -3.1% | 13µM*
CC(C)(C)OC(=O)N1CCCC(C(=O)Nc2cccc(C(=O)NC3CC3)c2)C1 (stereo not given) | . | 4.7 | . | .
O=C(c1ccc(Cl)cc1)C1C2C(=O)N(c3ccccc3)C(=O)C2C2CCCN21 (stereo not given) | -1.4 | -23.0 | -24.0% | 0.0%
O=[N+]([O-])c1ccc(O)c2ncccc12 | -35.4* | -11.5 | -24.9% | ?
CN(Cc1ccccc1)C(=O)c1ccc(NC(=O)Cc2cccc(NC(=O)C3CCCN(C(=O)C4CCCCC4)C3)c2)cc1 (stereo not given) | . | 19.5 | . | 14.6µM*
O=[N+]([O-])c1cc(Cl)ccc1Sc1cccc2cccnc12 | -22.8 | 10.2 | -0.2% | 2.7%
CC(C)(C)C(=O)/C(=C/c1ccncc1)n1cncn1 | 0.3 | 3.4 | 35.5µM* | ?
N#Cc1c(-c2ccco2)nc(SCC(=O)Nc2cccc(Cl)c2)[nH]c1=O | 6.6 | 3.4 | 50.1µM* | 8.4%
CC1=NN(c2ccccc2)C(=O)C1C=Nc1ccc(N(C)C)cc1 (stereo not given) | -12.3 | -14.9 | ? | 6.51µM*
FC(F)(F)c1cc(NC2CCCCC2)ccn1 | 0.1 | -1.4 | 6.3% | 8.2µM*
S=C(c1ccc(N2CCCC2)cc1)N1CCCCC1 | 0.1 | -7.5 | 7.6% | ?
CCC1Oc2ccccc2N(CC(=O)NCC2CCCO2)C1=O (stereo not given) | -0.1 | 3.4 | 19.0% | -0.8%
CC(C)(C)c1ccc(C[C@H](C(=O)O)N2C(=O)c3ccc(C(=O)O)cc3C2=O)cc1 | 22.7 | . | 31.0% | .
Cc1cc(-c2nc3c4c5c(sc4[nH]c(=O)n3n2)CCC5)c(C)o1 | 0.0 | -18.9 | 28.2µM* | 3.0%
SMILES | FBPA coupling cs | Giardia killer | Sfp PPTase inh | ELG1 DNA repair
O=C1NCc2c1c1c3ccccc3[nH]c1c1[nH]c3ccccc3c21 | . | 25.2 | . | .
O=C(Cc1cccs1)NCCS(=O)(=O)N1CCN(c2cccc(Cl)c2)CC1 | . | 31.8 | . | -11.8%
Oc1ccc(/C=N/N(c2ccccc2)c2ccccc2)c(O)c1O | -20.5 | . | -41.4% | -0.2%
O=C(N/N=C\c1ccc(-c2ccccc2[N+](=O)[O-])o1)C1COc2ccccc2O1 (stereo not given) | -1.6 | -13.3 | 2.4% | ?
COc1ccc(C)cc1Nc1n[n+](-c2ccccc2)c(-c2cc([N+](=O)[O-])cc(OC)c2O)s1 | -10.3 | 1.2 | 22.4µM* | 6.5%
CC1CC2(CC(C)(C(=O)CSc3n[nH]c(-c4ccccc4Cl)n3)OC2=O)C(=O)O1 (stereo not given) | 1.9 | 14.1 | -6.7% | 24.2%
c1ccc2c(N3CCCCCC3)nc(-c3ccncc3)nc2c1 | 0.9 | -10.1 | -14.7% | 7.31µM*

Source: PubChem (National Center for Advancing Translational Sciences (NCATS))
